# Measured values taken from PubChem BioAssay (NCI).
# Compounds without any hit were thinned out: in the full panel of roughly 79,000, 15% have a hit. A number with no mark means an inactive call. Calls of active or inactive are those of the source. Cut-off read from the data, not from the text of the source: active = growth inhibition above about 70%; inactive = the rest.
# Experiments:
# [1] = NCI Yeast Anticancer Drug Screen. Data for the rad52 strain (AID 147);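 note: 0% = growth of vehicle-treated control cultures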; details: S. cerevisiae rad52 mutant growth inhibition, stronger effect = higher value
# In short: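 Vehicle-treated cultures served as the reference for growth inhibition of compound-exposed yeast bearing a DNA repair mutation.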
# [2] = NCI Yeast Anticancer Drug Screen. Data for the wt1 strain (AID 149);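 note: 0% = growth of vehicle-treated wt1 cultures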; details: S. cerevisiae wt1 strain (SPY 50644) growth inhibition, stronger effect = higher value
# In short: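 The wt1 strain was treated with compounds, and growth was compared with vehicle-treated cultures to give inhibition.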
# [3] = NCI Yeast Anticancer Drug Screen. Data for the rad50EPP+ strain (AID 151);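 note: 0% = growth of vehicle-treated control cultures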; details: S. cerevisiae rad50 mutant strain, stronger effect = higher value
# In short: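 In this screen, rad50EPP+ yeast were exposed to compounds. Growth inhibition was scored against vehicle-treated controls.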
# [4] = NCI Yeast Anticancer Drug Screen. Data for the mgt1 strain (AID 153); details: S. cerevisiae mgt1 mutant growth inhibition, stronger effect = higher value
# In short: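 mgt1 strain exposed; growth vs vehicle control recorded as inhibition.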
# [5] = NCI Yeast Anticancer Drug Screen. Data for the rad50 strain (AID 155);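 note: 0% = growth of vehicle-only cultures of the same strain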; details: S. cerevisiae rad50 strain growth inhibition, stronger effect = higher value
# In short: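 Cells are treated with compound, grown, and their growth is then scored against vehicle-only cultures of the same repair-deficient yeast strain.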
# [6] = NCI Yeast Anticancer Drug Screen. Data for the mec2-1 strain (AID 157); details: S. cerevisiae mec2-1 strain, stronger effect = higher value
# In short: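 Vehicle-treated cultures served as reference for growth inhibition of compound-exposed mec2-1 yeast.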
# [7] = NCI Yeast Anticancer Drug Screen. Data for the rad14 strain (AID 159);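 note: 0% = growth of vehicle-treated control cultures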; details: S. cerevisiae rad14 strain growth inhibition, stronger effect = higher value
# In short: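 Readout: yeast growth inhibition, referenced to vehicle-only cultures. Strain bears a defined alteration in DNA damage repair.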
# [8] = NCI Yeast Anticancer Drug Screen. Data for the sgs1 mgt1 strain (AID 161);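 note: 0% = growth of cultures given vehicle only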; details: S. cerevisiae sgs1 mgt1 strain, stronger effect = higher value
# In short: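 Inhibition of yeast growth, normalised to vehicle-treated controls, is reported for a strain bearing genetic alterations in DNA damage repair.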
# [9] = NCI Yeast Anticancer Drug Screen. Data for the CLN2oe strain (AID 163);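 note: 0% = growth of vehicle-only control cultures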; details: S. cerevisiae CLN2oe strain, stronger effect = higher value
# In short: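 Inhibition relative to vehicle-treated yeast is reported. Cells: strain with genetic alteration in cell-cycle control, grown with compound.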
# [10] = NCI Yeast Anticancer Drug Screen. Data for the cln2 rad14 strain (AID 165);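 note: 0% = growth equal to vehicle treated cultures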; details: S. cerevisiae cln2 rad14 strain, stronger effect = higher value
# In short: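 Each compound was tested on cln2 rad14 yeast. Inhibition of growth was calculated against vehicle-exposed controls.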
# [11] = NCI Yeast Anticancer Drug Screen. Data for the bub3 strain (AID 167); details: S. cerevisiae bub3 mutant strain, stronger effect = higher value
# In short: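 Part of a panel of yeast mutants defective in DNA damage repair or cell cycle regulation. Each strain is grown with compound, and inhibition is calculated relative to solvent-treated cultures.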
# [12] = NCI Yeast Anticancer Drug Screen. Data for the wt2 strain (AID 169);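 note: 0% = growth of vehicle-treated yeast cultures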; details: S. cerevisiae wt2 strain growth inhibition, stronger effect = higher value
# In short: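 Inhibition of yeast growth was determined after compound treatment, normalised to controls receiving only vehicle.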
# [13] = NCI Yeast Anticancer Drug Screen. Data for the mlh1 strain (AID 171);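 note: 0% = growth of vehicle-treated control cultures of the same strain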; details: S. cerevisiae mlh1 strain growth inhibition, stronger effect = higher value
# In short: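 Vehicle-normalised growth inhibition of a repair- or checkpoint-altered yeast strain following compound treatment.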
# [14] = NCI Yeast Anticancer Drug Screen. Data for the sgs1 strain (AID 173);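 note: 0% = growth of vehicle-only control cultures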; details: S. cerevisiae sgs1 mutant, stronger effect = higher value
# In short: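 Screen format: yeast with repair or checkpoint alterations, compound exposure, growth read relative to vehicle.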
# [15] = NCI Yeast Anticancer Drug Screen. Data for the mlh1 rad18 strain (AID 175); details: S. cerevisiae mlh1 rad18 strain growth inhibition, stronger effect = higher value
# In short: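 Vehicle-treated cultures served as the reference for growth inhibition in a yeast strain carrying DNA damage repair alterations exposed to each compound.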
# [16] = NCI Yeast Anticancer Drug Screen. Data for the rad18 strain (AID 177); details: S. cerevisiae rad18 mutant growth inhibition, stronger effect = higher value
# In short: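 Test articles were incubated with altered yeast defective in DNA damage repair. Results are given as inhibition of growth versus vehicle.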
# [17] = at 5.0 µM (retest, dose inferred, filed as 0.5)
# [18] = at 50.0 µM (retest, dose inferred, filed as 5.0)
smiles,measurement,setting,value
O=C(CNS(=O)(=O)Cc1ccccc1)NNc1ccccc1,growth inhibition,[1]; at 1.2 µM,-1%
same,growth inhibition,[1]; at 3.7 µM,2%
same,growth inhibition,[1]; at 11.0 µM,12%
same,growth inhibition,[1]; at 33.0 µM,35%
same,growth inhibition,[1]; at 100.0 µM,44%
same,growth inhibition,[2]; at 1.2 µM,-1%
same,growth inhibition,[2]; at 3.7 µM,5%
same,growth inhibition,[2]; at 11.0 µM,4%
same,growth inhibition,[2]; at 33.0 µM,23%
same,growth inhibition,[2]; at 100.0 µM,36%
same,growth inhibition,[3]; at 1.2 µM,2%
same,growth inhibition,[3]; at 3.7 µM,4%
same,growth inhibition,[3]; at 11.0 µM,22%
same,growth inhibition,[3]; at 33.0 µM,43%
same,growth inhibition,[3]; at 100.0 µM,58%
same,growth inhibition,[4]; at 1.2 µM,-1%
same,growth inhibition,[4]; at 3.7 µM,12%
same,growth inhibition,[4]; at 11.0 µM,14%
same,growth inhibition,[4]; at 33.0 µM,16%
same,growth inhibition,[4]; at 100.0 µM,16%
same,growth inhibition,[5]; at 1.2 µM,2%
same,growth inhibition,[5]; at 3.7 µM,4%
same,growth inhibition,[5]; [17],13%
same,growth inhibition,[5]; at 11.0 µM,9%
same,growth inhibition,[5]; at 33.0 µM,17%
same,growth inhibition,[5]; [18],64%
same,growth inhibition,[5]; at 50.0 µM,75.8% (active)
same,growth inhibition,[5]; at 100.0 µM,24%
same,growth inhibition,[6]; at 1.2 µM,-1%
same,growth inhibition,[6]; at 3.7 µM,0%
same,growth inhibition,[6]; [17],-3%
same,growth inhibition,[6]; at 11.0 µM,7%
same,growth inhibition,[6]; at 33.0 µM,14%
same,growth inhibition,[6]; [18],9%
same,growth inhibition,[6]; at 50.0 µM,62.5%
same,growth inhibition,[6]; at 100.0 µM,16%
same,growth inhibition,[7]; at 1.2 µM,0%
same,growth inhibition,[7]; at 3.7 µM,3%
same,growth inhibition,[7]; at 11.0 µM,6%
same,growth inhibition,[7]; at 33.0 µM,13%
same,growth inhibition,[7]; at 100.0 µM,20%
same,growth inhibition,[8]; [17],28%
same,growth inhibition,[8]; [18],71% (active)
same,growth inhibition,[8]; at 50.0 µM,63.6%
same,growth inhibition,[9]; at 1.2 µM,5%
same,growth inhibition,[9]; at 3.7 µM,5%
same,growth inhibition,[9]; at 11.0 µM,24%
same,growth inhibition,[9]; at 33.0 µM,39%
same,growth inhibition,[9]; at 100.0 µM,39%
same,growth inhibition,[10]; [17],8%
same,growth inhibition,[10]; [18],33%
same,growth inhibition,[10]; at 50.0 µM,60%
same,growth inhibition,[11]; at 1.2 µM,1%
same,growth inhibition,[11]; at 3.7 µM,0%
same,growth inhibition,[11]; [17],5%
same,growth inhibition,[11]; at 11.0 µM,2%
same,growth inhibition,[11]; at 33.0 µM,8%
same,growth inhibition,[11]; [18],29%
same,growth inhibition,[11]; at 50.0 µM,69.3%
same,growth inhibition,[11]; at 100.0 µM,10%
same,growth inhibition,[12]; at 1.2 µM,1%
same,growth inhibition,[12]; at 3.7 µM,2%
same,growth inhibition,[12]; at 11.0 µM,11%
same,growth inhibition,[12]; at 33.0 µM,30%
same,growth inhibition,[12]; at 100.0 µM,38%
same,growth inhibition,[13]; at 1.2 µM,-4%
same,growth inhibition,[13]; at 3.7 µM,0%
same,growth inhibition,[13]; at 11.0 µM,5%
same,growth inhibition,[13]; at 33.0 µM,16%
same,growth inhibition,[13]; at 100.0 µM,24%
same,growth inhibition,[14]; at 1.2 µM,-1%
same,growth inhibition,[14]; at 3.7 µM,-1%
same,growth inhibition,[14]; at 11.0 µM,8%
same,growth inhibition,[14]; at 33.0 µM,36%
same,growth inhibition,[14]; at 100.0 µM,54%
same,growth inhibition,[15]; [17],71% (active)
same,growth inhibition,[15]; [18],90% (active)
same,growth inhibition,[15]; at 50.0 µM,40.1%
same,growth inhibition,[16]; at 1.2 µM,4%
same,growth inhibition,[16]; at 3.7 µM,5%
same,growth inhibition,[16]; at 11.0 µM,23%
same,growth inhibition,[16]; at 33.0 µM,63%
same,growth inhibition,[16]; at 100.0 µM,83% (active)
O=C1c2cccc3cc([N+](=O)[O-])cc(c23)C(=O)N1CCN1CCCC1,growth inhibition,[1]; at 1.2 µM,33%
same,growth inhibition,[1]; at 3.7 µM,61%
same,growth inhibition,[1]; at 11.0 µM,63%
same,growth inhibition,[1]; at 33.0 µM,90% (active)
same,growth inhibition,[1]; at 100.0 µM,94% (active)
same,growth inhibition,[2]; at 1.2 µM,8%
same,growth inhibition,[2]; at 3.7 µM,8%
same,growth inhibition,[2]; at 11.0 µM,0%
same,growth inhibition,[2]; at 33.0 µM,3%
same,growth inhibition,[2]; at 100.0 µM,25%
same,growth inhibition,[3]; at 1.2 µM,13%
same,growth inhibition,[3]; at 3.7 µM,23%
same,growth inhibition,[3]; at 11.0 µM,39%
same,growth inhibition,[3]; at 33.0 µM,73% (active)
same,growth inhibition,[3]; at 100.0 µM,83% (active)
same,growth inhibition,[4]; at 1.2 µM,-6%
same,growth inhibition,[4]; at 3.7 µM,10%
same,growth inhibition,[4]; at 11.0 µM,8%
same,growth inhibition,[4]; at 33.0 µM,7%
same,growth inhibition,[4]; at 100.0 µM,44%
same,growth inhibition,[5]; at 1.2 µM,16%
same,growth inhibition,[5]; at 3.7 µM,48%
same,growth inhibition,[5]; [17],11%
same,growth inhibition,[5]; at 11.0 µM,62%
same,growth inhibition,[5]; at 33.0 µM,88% (active)
same,growth inhibition,[5]; [18],95% (active)
same,growth inhibition,[5]; at 50.0 µM,66.7%
same,growth inhibition,[5]; at 100.0 µM,91% (active)
same,growth inhibition,[6]; at 1.2 µM,5%
same,growth inhibition,[6]; at 3.7 µM,5%
same,growth inhibition,[6]; [17],11%
same,growth inhibition,[6]; at 11.0 µM,-3%
same,growth inhibition,[6]; at 33.0 µM,-4%
same,growth inhibition,[6]; [18],30%
same,growth inhibition,[6]; at 50.0 µM,28.1%
same,growth inhibition,[6]; at 100.0 µM,38%
same,growth inhibition,[7]; at 1.2 µM,12%
same,growth inhibition,[7]; at 3.7 µM,11%
same,growth inhibition,[7]; at 11.0 µM,14%
same,growth inhibition,[7]; at 33.0 µM,5%
same,growth inhibition,[7]; at 100.0 µM,28%
same,growth inhibition,[8]; [17],8%
same,growth inhibition,[8]; [18],12%
same,growth inhibition,[8]; at 50.0 µM,-14.2%
same,growth inhibition,[9]; at 1.2 µM,7%
same,growth inhibition,[9]; at 3.7 µM,25%
same,growth inhibition,[9]; at 11.0 µM,25%
same,growth inhibition,[9]; at 33.0 µM,39%
same,growth inhibition,[9]; at 100.0 µM,61%
same,growth inhibition,[10]; [17],9%
same,growth inhibition,[10]; [18],36%
same,growth inhibition,[10]; at 50.0 µM,-15.8%
same,growth inhibition,[11]; at 1.2 µM,9%
same,growth inhibition,[11]; at 3.7 µM,20%
same,growth inhibition,[11]; [17],9%
same,growth inhibition,[11]; at 11.0 µM,13%
same,growth inhibition,[11]; at 33.0 µM,17%
same,growth inhibition,[11]; [18],12%
same,growth inhibition,[11]; at 50.0 µM,-11.2%
same,growth inhibition,[11]; at 100.0 µM,35%
same,growth inhibition,[12]; at 1.2 µM,-11%
same,growth inhibition,[12]; at 3.7 µM,0%
same,growth inhibition,[12]; at 11.0 µM,12%
same,growth inhibition,[12]; at 33.0 µM,7%
same,growth inhibition,[12]; at 100.0 µM,19%
same,growth inhibition,[13]; at 1.2 µM,0%
same,growth inhibition,[13]; at 3.7 µM,20%
same,growth inhibition,[13]; at 11.0 µM,-4%
same,growth inhibition,[13]; at 33.0 µM,18%
same,growth inhibition,[13]; at 100.0 µM,39%
same,growth inhibition,[14]; at 1.2 µM,0%
same,growth inhibition,[14]; at 3.7 µM,0%
same,growth inhibition,[14]; at 11.0 µM,2%
same,growth inhibition,[14]; at 33.0 µM,19%
same,growth inhibition,[14]; at 100.0 µM,50%
same,growth inhibition,[15]; [17],3%
same,growth inhibition,[15]; [18],18%
same,growth inhibition,[15]; at 50.0 µM,-41.9%
same,growth inhibition,[16]; at 1.2 µM,24%
same,growth inhibition,[16]; at 3.7 µM,23%
same,growth inhibition,[16]; at 11.0 µM,33%
same,growth inhibition,[16]; at 33.0 µM,15%
same,growth inhibition,[16]; at 100.0 µM,73% (active)
